“And” between values parts separate entries of the source, which are not always exact repeats. Identical values can stand only once. The panel holds about 83,000 compounds, 20% with a hit somewhere; the sample as a whole holds those more often.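 Cell lines were cultured in 96-well plates, exposed to a single compound concentration, and assessed for percent growth 48 hours later.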 The source made the active and inactive calls. The calls were made as follows: active = growth percent below 10; inactive = the rest.
Key:
Test in all cases: NCI-60 one-dose screen, 48 h (100 = growth as untreated, 0 = no growth, -100 = all killed)
Details in all cases: 10 µM unless noted
NCI-H23 lung = tested on: NCI-H23 lung
NCI-H226 lung = tested on: NCI-H226 lung
NCI-H322M lung = tested on: NCI-H322M lung
HOP-62 NSCLC = tested on: HOP-62 NSCLC
NCI-H460 lung = tested on: NCI-H460 lung
HOP-92 NSCLC = tested on: HOP-92 NSCLC
NCI-H522 lung = tested on: NCI-H522 lung
A549/ATCC NSCLC = tested on: A549/ATCC NSCLC
786-0 renal = tested on: 786-0 renal
COLO 205 colon = tested on: COLO 205 colon
DU-145 prostate = tested on: DU-145 prostate
K-562 leukemia = tested on: K-562 leukemia
MALME-3M melanoma = tested on: MALME-3M melanoma
MDA-MB-231 breast = tested on: MDA-MB-231 breast
RXF 393 renal = tested on: RXF 393 renal
SF-268 CNS = tested on: SF-268 CNS
SF-295 CNS = tested on: SF-295 CNS
SF-539 CNS = tested on: SF-539 CNS
UACC-257 melanoma = tested on: UACC-257 melanoma
M14 melanoma = tested on: M14 melanoma

Measured: growth

CC(=O)OC1CC2(O)C(CCC3(C)C(c4ccc(=O)oc4)CCC32O)C2(C)CCC(OC3OC(CO)C(O)C(O)C3O)C=C12 (stereo not given)
active: NCI-H23 lung -57.2% | NCI-H226 lung -91.6% | NCI-H322M lung -81.6% | HOP-62 NSCLC -70.7% | NCI-H460 lung -75.3% | HOP-92 NSCLC -24.2% | NCI-H522 lung -39.2% | A549/ATCC NSCLC -72.9% | 786-0 renal -74.6% | COLO 205 colon -47.1% | DU-145 prostate -100% | K-562 leukemia -30.4% | MALME-3M melanoma -43.7% | MDA-MB-231 breast -20.3% | RXF 393 renal -45% | SF-268 CNS -97.4% | SF-295 CNS -62.2% | SF-539 CNS -97.9% | UACC-257 melanoma -62.3% | M14 melanoma -78%

CC1=CC(=Nc2ccc(N(CCCl)CCCl)cc2)C=C(C)C1=O
active: NCI-H460 lung 7.26% | HOP-92 NSCLC -30.7% | NCI-H522 lung -87.2% | DU-145 prostate -39.4% | MALME-3M melanoma 8.43% | RXF 393 renal -80.3% | SF-268 CNS -9.09% | SF-539 CNS 4.45%
inactive: NCI-H23 lung 23% | NCI-H226 lung 44.5% | NCI-H322M lung 79.2% | HOP-62 NSCLC 36.5% | A549/ATCC NSCLC 38.4% | 786-0 renal 21% | COLO 205 colon 39.5% | K-562 leukemia 17.4% | MDA-MB-231 breast 40.8% | SF-295 CNS 14.9% | UACC-257 melanoma 19.3% | M14 melanoma 29.5%

C[C@]12CC[C@H]3[C@@H](C[C@@H]4SC(Nc5ccccc5)=N[C@@]45C/C(=N/O)CC[C@]35C)[C@@H]1CCC2=O
inactive: NCI-H23 lung 79.5% | NCI-H226 lung 114% | NCI-H322M lung 94.5% | HOP-62 NSCLC 94% | NCI-H460 lung 56.4% | HOP-92 NSCLC 107% | NCI-H522 lung 71.5% | A549/ATCC NSCLC 88.9% | 786-0 renal 18.4% | COLO 205 colon 97% | DU-145 prostate 29.8% | K-562 leukemia 12.5% | MALME-3M melanoma 83.8% | MDA-MB-231 breast 78.2% | RXF 393 renal 28.8% | SF-268 CNS 57.7% | SF-295 CNS 55.7% | SF-539 CNS 44.2% | UACC-257 melanoma 99.9% | M14 melanoma 68.5%

C/C(=C\c1ccn(-c2ccc(N)c(C(F)(F)F)c2)n1)[C@@H]1C[C@@H]2O[C@]2(C)CCC[C@H](C)[C@H](O)[C@@H](C)C(=O)C(C)(C)[C@@H](O)CC(=O)O1
inactive: NCI-H23 lung 32.9% | NCI-H226 lung 52% | NCI-H322M lung 23.2% | HOP-62 NSCLC 41% | NCI-H460 lung 12.7% | HOP-92 NSCLC 52.4% | NCI-H522 lung 30.3% | A549/ATCC NSCLC 31.1% | 786-0 renal 27.4% | K-562 leukemia 11.9% | MALME-3M melanoma 51.7% | MDA-MB-231 breast 22.8% | SF-268 CNS 36% | SF-295 CNS 15.1% | UACC-257 melanoma 64.3% | M14 melanoma 21.7%
active: COLO 205 colon -16.5% | DU-145 prostate -12.7% | RXF 393 renal 8.01% | SF-539 CNS -8.5%

CCN1C(=O)CC(=O)N(CC)C1=S
inactive: NCI-H23 lung 82% | NCI-H226 lung 103% | NCI-H322M lung 102% | HOP-62 NSCLC 172% | NCI-H460 lung 107% | HOP-92 NSCLC 92.1% | NCI-H522 lung 84.1% | A549/ATCC NSCLC 109% | 786-0 renal 97.6% | COLO 205 colon 115% | DU-145 prostate 122% | K-562 leukemia 107% | MALME-3M melanoma 95.8% | MDA-MB-231 breast 107% | RXF 393 renal 100% | SF-268 CNS 101% | SF-295 CNS 111% | SF-539 CNS 96.9% | UACC-257 melanoma 102% | M14 melanoma 105%

CCN1C(=O)NC(=O)C(C)(N2C(=O)c3c(F)c(F)c(F)c(F)c3C2=O)C1=O (stereo not given)
inactive: NCI-H23 lung 32.3% | NCI-H226 lung 105% | NCI-H322M lung 96.7% | HOP-62 NSCLC 101% | NCI-H460 lung 22.8% | A549/ATCC NSCLC 43.1% | 786-0 renal 37.4% | DU-145 prostate 31.9% | SF-295 CNS 84.1% | SF-539 CNS 18.6% | UACC-257 melanoma 38.5% | M14 melanoma 24.4%
active: HOP-92 NSCLC -42.6% | NCI-H522 lung -76.6% | COLO 205 colon -51.4% | K-562 leukemia -71.2% | MALME-3M melanoma -39.6% | MDA-MB-231 breast 9.99% | RXF 393 renal -63.8% | SF-268 CNS 5.09%

C#Cc1cccc(Nc2nc(Cl)nc3cc(NC(=O)CF)ccc23)c1
inactive: NCI-H23 lung 80.2% | NCI-H226 lung 86.6% | NCI-H322M lung 80% | HOP-62 NSCLC 70% | NCI-H460 lung 29.4% | HOP-92 NSCLC 91.1% | NCI-H522 lung 28.9% | A549/ATCC NSCLC 55.4% | 786-0 renal 92.9% | COLO 205 colon 41.8% | DU-145 prostate 98.1% | K-562 leukemia 28% | MALME-3M melanoma 70.5% | MDA-MB-231 breast 64.5% | RXF 393 renal 100% | SF-268 CNS 87.8% | SF-295 CNS 71.9% | SF-539 CNS 89.1% | UACC-257 melanoma 88.7% | M14 melanoma 48.3%

CN(C)c1ccc([N+](=O)[O-])c([N+](=O)[O-])c1
-70.3% (active) and 64.7% (inactive): NCI-H522 lung
inactive: NCI-H23 lung 109% and 96.9% | NCI-H226 lung 113% and 105% | NCI-H322M lung 111% and 101% | HOP-62 NSCLC 113% and 122% | NCI-H460 lung 110% and 109% | HOP-92 NSCLC 101% and 104% | A549/ATCC NSCLC 101% and 88.3% | 786-0 renal 116% and 106% | COLO 205 colon 106% and 122% | DU-145 prostate 103% and 113% | K-562 leukemia 113% and 104% | MALME-3M melanoma 100% | MDA-MB-231 breast 98.4% and 99.1% | RXF 393 renal 111% and 95.3% | SF-268 CNS 106% and 111% | SF-295 CNS 112% and 106% | SF-539 CNS 128% and 104% | UACC-257 melanoma 95.7% and 88.2% | M14 melanoma 99.4% and 93.7%

N#CC(NC(=O)CCl)=C(Cl)Cl
active: HOP-92 NSCLC -71.5% | NCI-H522 lung -84.4% | 786-0 renal -72.2% | COLO 205 colon -90.4% | K-562 leukemia -23.6% | MALME-3M melanoma -79.1% | MDA-MB-231 breast 1.44% | RXF 393 renal -78% | SF-539 CNS 5.84% | UACC-257 melanoma 3.34% | M14 melanoma -91.1%
inactive: NCI-H23 lung 28.5% | NCI-H226 lung 70.8% | NCI-H322M lung 78.6% | HOP-62 NSCLC 73.2% | NCI-H460 lung 50.7% | A549/ATCC NSCLC 66.8% | DU-145 prostate 44.1% | SF-268 CNS 28.9% | SF-295 CNS 89.9%

Cc1ccccc1-n1c(/C=C\c2ccccn2)nc2ccccc2c1=O
active: 786-0 renal -1.31% | RXF 393 renal 7.42%
inactive: NCI-H23 lung 55.5% | NCI-H226 lung 97.8% | NCI-H322M lung 44.9% | HOP-62 NSCLC 107% | NCI-H460 lung 68% | HOP-92 NSCLC 41.2% | NCI-H522 lung 54.8% | A549/ATCC NSCLC 80.4% | COLO 205 colon 94.2% | DU-145 prostate 21.3% | K-562 leukemia 23.8% | MALME-3M melanoma 59.5% | MDA-MB-231 breast 77.1% | SF-268 CNS 61.7% | SF-295 CNS 74.4% | SF-539 CNS 82.8% | UACC-257 melanoma 81.8% | M14 melanoma 64.9%

CC12CCC3C4CCC(=O)C=C4CCC3C1CC1CC(=O)OC12 (stereo not given)
inactive: NCI-H23 lung 96.2% | NCI-H226 lung 93.7% | NCI-H322M lung 89.9% | HOP-62 NSCLC 88% | NCI-H460 lung 104% | HOP-92 NSCLC 92.7% | NCI-H522 lung 79% | A549/ATCC NSCLC 84.5% | 786-0 renal 107% | COLO 205 colon 105% | DU-145 prostate 112% | K-562 leukemia 95.5% | MALME-3M melanoma 103% | MDA-MB-231 breast 97.6% | RXF 393 renal 110% | SF-268 CNS 98% | SF-295 CNS 103% | SF-539 CNS 101% | UACC-257 melanoma 80.7% | M14 melanoma 104%

C/C(=C(\c1ccc(OCCN2CCOCC2)cc1)c1ccc(OC(=O)Cc2ccccc2)cc1)c1ccc(Cl)cc1
active: K-562 leukemia 7.15%
inactive: NCI-H23 lung 86% | NCI-H226 lung 103% | NCI-H322M lung 90.6% | HOP-62 NSCLC 98.9% | NCI-H460 lung 97.6% | HOP-92 NSCLC 70% | NCI-H522 lung 72.9% | A549/ATCC NSCLC 90.4% | 786-0 renal 77.7% | COLO 205 colon 106% | DU-145 prostate 97.8% | MALME-3M melanoma 104% | MDA-MB-231 breast 96.8% | RXF 393 renal 89.6% | SF-268 CNS 90.1% | SF-295 CNS 98.9% | SF-539 CNS 98.2% | UACC-257 melanoma 87.5% | M14 melanoma 85.1%

CCOP(=O)(NC)OCC
inactive: NCI-H23 lung 95.6% | NCI-H226 lung 94.3% | NCI-H322M lung 122% | HOP-62 NSCLC 90.8% | NCI-H460 lung 104% | HOP-92 NSCLC 74.5% | NCI-H522 lung 112% | A549/ATCC NSCLC 114% | 786-0 renal 92.1% | COLO 205 colon 117% | DU-145 prostate 112% | K-562 leukemia 120% | MALME-3M melanoma 121% | MDA-MB-231 breast 104% | RXF 393 renal 118% | SF-268 CNS 98.7% | SF-295 CNS 129% | SF-539 CNS 101% | UACC-257 melanoma 121% | M14 melanoma 94.8%

Source: PubChem BioAssay (NCI)
